# Laboratory results reported in PubChem BioAssay (NCI).
# Compounds without any hit were thinned out: in the full panel of roughly 79,000, 15% have a hit. Values without a mark were called inactive. The source made the active and inactive calls. Rule as the data show it: active = growth inhibition above about 70%; inactive = the rest.
# Key:
# [1] = NCI Yeast Anticancer Drug Screen. Data for the rad50 strain (AID 155);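 also: 0% = growth of vehicle-only cultures of the same strain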; conditions: S. cerevisiae rad50 strain growth inhibition, stronger effect = higher value
# How it was run: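 Yeast carrying a defined DNA repair defect were exposed to test compounds, and growth was compared with vehicle-treated controls to give percent inhibition.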
# [2] = NCI Yeast Anticancer Drug Screen. Data for the mec2-1 strain (AID 157); conditions: S. cerevisiae mec2-1 strain, stronger effect = higher value
# How it was run: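 Test agents were screened against the mec2-1 yeast strain, with defined DNA repair or cell cycle alteration. Growth was scored as inhibition against vehicle-only controls.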
# [3] = NCI Yeast Anticancer Drug Screen. Data for the sgs1 mgt1 strain (AID 161);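 also: 0% = growth of cultures given vehicle only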; conditions: S. cerevisiae sgs1 mgt1 strain, stronger effect = higher value
# How it was run: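 Read-out: growth inhibition vs vehicle controls. Cells: mutant yeast strain deficient in DNA damage repair.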
# [4] = NCI Yeast Anticancer Drug Screen. Data for the cln2 rad14 strain (AID 165);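 also: 0% = growth equal to vehicle treated cultures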; conditions: S. cerevisiae cln2 rad14 strain, stronger effect = higher value
# How it was run: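 Growth of compound-exposed yeast (cln2 rad14 genotype) measured and expressed as inhibition relative to vehicle.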
# [5] = NCI Yeast Anticancer Drug Screen. Data for the bub3 strain (AID 167); conditions: S. cerevisiae bub3 mutant strain, stronger effect = higher value
# How it was run: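 Compounds were applied to a genetically altered yeast strain carrying a cell-cycle control defect. Growth inhibition was scored against vehicle-treated controls.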
# [6] = NCI Yeast Anticancer Drug Screen. Data for the mlh1 rad18 strain (AID 175); conditions: S. cerevisiae mlh1 rad18 strain growth inhibition, stronger effect = higher value
# How it was run: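 In this whole-cell yeast screen, a strain with altered DNA damage repair is challenged with compound, and its growth is measured against matched vehicle-treated controls.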
# [7] = at 5.0 µM (retest, dose inferred, filed as 0.5)
# [8] = at 50.0 µM (retest, dose inferred, filed as 5.0)
SMILES,"growth inhibition [1, 7]","growth inhibition [1, 8]",growth inhibition ([1]; at 50.0 µM),"growth inhibition [2, 7]","growth inhibition [2, 8]",growth inhibition ([2]; at 50.0 µM),"growth inhibition [3, 7]","growth inhibition [3, 8]",growth inhibition ([3]; at 50.0 µM),"growth inhibition [4, 7]","growth inhibition [4, 8]",growth inhibition ([4]; at 50.0 µM),"growth inhibition [5, 7]","growth inhibition [5, 8]",growth inhibition ([5]; at 50.0 µM),"growth inhibition [6, 7]","growth inhibition [6, 8]",growth inhibition ([6]; at 50.0 µM)
CCn1c2ccc([N+](=O)[O-])cc2c2c([N+](=O)[O-])c(-n3cccc3)ccc21,24%,59%,86% (active),2%,10%,0.3%,5%,28%,36.4%,-3%,6%,8.9%,-3%,-4%,10.9%,3%,29%,21.2%
CC(C)c1ccc(O)c(O)c(=O)c1 (tested in a mixture with another compound),99% (active),100% (active),99.5% (active),100% (active),100% (active),99.7% (active),99% (active),99% (active),99.5% (active),97% (active),99% (active),99.1% (active),99% (active),100% (active),99.3% (active),99% (active),99% (active),99.3% (active)
COc1ccc(C2=C(Cl)C(=O)N(c3ccccc3Cl)C(=O)C2(Cl)Cl)cc1,19%,96% (active),92.7% (active),-1%,95% (active),98.7% (active),17%,97% (active),97.5% (active),-5%,96% (active),71.5% (active),0%,97% (active),97.1% (active),17%,80% (active),97.4% (active)
NN=C(CC(O)(C(F)(F)Cl)C(F)(F)Cl)CC(O)(C(F)(F)Cl)C(F)(F)Cl,32%,99% (active),98.9% (active),32%,99% (active),99.2% (active),26%,99% (active),99.1% (active),33%,100% (active),99.3% (active),6%,100% (active),99% (active),38%,99% (active),98.8% (active)
COc1ccc2c3c(c4cc(OC)c(OC)cc4c2c1)CN1CCC[C@H]1[C@@H]3O,19%,99% (active),89.4% (active),7%,99% (active),90.6% (active),97% (active),98% (active),91.1% (active),90% (active),97% (active),88.2% (active),95% (active),98% (active),89.7% (active),98% (active),97% (active),89.2% (active)
Oc1c(Cl)cc(Cl)c(Cc2c(Cl)cc(Cl)c(O)c2Cl)c1Cl,98% (active),97% (active),65.8%,98% (active),98% (active),3.5%,98% (active),99% (active),-10.2%,98% (active),97% (active),19.5%,97% (active),97% (active),-3.05%,99% (active),96% (active),46.6%
CN(c1ccccc1)N(C)c1ccccc1,-1%,22%,40.6%,-3%,-1%,-3.45%,-5%,-16%,-17.4%,8%,15%,-33.2%,5%,5%,-7.8%,3%,26%,4%
c1nc(N2CCOCC2)c2[nH]cnc2n1,5%,-5%,22.1%,-1%,-7%,8.05%,0%,4%,12.2%,-1%,-13%,36.5%,-2%,8%,-5.75%,5%,5%,17.4%
CN1CCN(CC(C(=O)O)(c2ccccc2)c2ccccc2)CC1,-1%,2%,-1.85%,3%,-5%,5.05%,-3%,0%,-16.6%,4%,-1%,14.2%,0%,-5%,59.5%,-1%,-4%,-13.2%
C=CCCCCO/N=C/c1c2c(O)c3c(O)c(C)c4c(c3c1O)C(=O)C(C)(O/C=C/C(OC)C(C)C(OC(C)=O)C(C)C(O)C(C)C(O)C(C)/C=C/C=C(\C)C(=O)N2)O4 (configuration not stated),44%,89% (active),86.4% (active),44%,91% (active),91.8% (active),33%,87% (active),66.8%,67%,91% (active),88.3% (active),49%,93% (active),79.9% (active),34%,89% (active),85.3% (active)
Cc1ccc(SC2C(=O)C3(C)CCC2C3(C)C)cc1 (configuration not stated),-1%,32%,64.2%,-1%,27%,28.8%,-2%,44%,72.2% (active),-1%,1%,-21.7%,2%,28%,37.5%,0%,52%,82% (active)
CN(C)C(=S)/N=c1\ss/c(=N\C(=S)N(C)C)n1-c1cccc(Cl)c1,6%,8%,95.9% (active),15%,2%,95.2% (active),4%,12%,94% (active),4%,-13%,80.8% (active),3%,-4%,96.2% (active),5%,3%,94.2% (active)
Nc1cccc2c1C(=O)c1ccc(Cl)cc1C2=O,69%,81% (active),93.7% (active),18%,34%,71.8% (active),4%,61%,55%,0%,6%,-17.6%,12%,39%,85.4% (active),15%,60%,44.8%
CC(CCC(=O)O)(Nc1ccc([N+](=O)[O-])cc1[N+](=O)[O-])C(=O)O (configuration not stated),51%,99% (active),99.2% (active),41%,100% (active),99.6% (active),52%,99% (active),99.1% (active),18%,100% (active),91.9% (active),34%,100% (active),98.8% (active),57%,100% (active),98.8% (active)
Nc1cc(S(=O)(=O)O)cc2cc(S(=O)(=O)O)c(N=Nc3ccccc3)c(O)c12,0%,-1%,99.3% (active),-2%,5%,99.2% (active),0%,0%,99.3% (active),12%,3%,96.5% (active),-36%,10%,99% (active),0%,1%,98.7% (active)
CCCCCOC(=O)C(C)SC#N (configuration not stated),12%,45%,42.2%,-13%,54%,47.9%,4%,80% (active),66.7%,6%,29%,92.3% (active),9%,52%,54.9%,19%,44%,73.8% (active)
Nc1ccc(S(=O)(=O)Nc2ccccc2)cc1,-4%,42%,-7.35%,7%,7%,-9.35%,-1%,3%,26.1%,0%,-6%,50.7%,37%,-1%,-2.1%,0%,4%,4.25%
CC1(C)CC(=O)C2=C(C1)OC1=C(CC(C)(C)CC1=O)C2c1ccccc1[N+](=O)[O-] (configuration not stated),22%,22%,-21.8%,16%,12%,-13.3%,25%,19%,-13.5%,23%,41%,-7.3%,9%,5%,-17.6%,24%,27%,-17.1%
CC(C)(C)C(=O)CC(=O)C(F)(F)C(F)(F)C(F)(F)F.[Ag],97% (active),98% (active),91.8% (active),99% (active),99% (active),93% (active),99% (active),99% (active),90% (active),92% (active),99% (active),89.6% (active),98% (active),98% (active),87.8% (active),98% (active),98% (active),88.4% (active)
